In the library only some 12% were active in any assay of this set; here they are far more common.
SARS PLpro yeast: blocks SARS-CoV papain-like protease in a yeast assay; Potency, µM (highest dose often 32.9 µM), inactives show at the highest dose activity, positive = growth rescue, actives largely listed as activators; 330,000 tested, 0.19% active; S. cerevisiae expressing SARS-CoV PLpro, growth rescue; AID 485353; calls by dose curve; also: 0% is about no effect; nearly all actives have a fitted effect of over 55% in size
Pf growth 96h: P. falciparum growth inhibition at 96 hours | P. falciparum luciferase reporter growth, 96 h | Potency, µM (highest dose often 28.7 µM), without a hit: at the top dose activity change, negative = inhibition, actives largely listed as inhibitors | 320,000 tested, 6.9% active; also: % is scaled to controls: 0 for no effect and ±100 for the full control effect
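Readout is luminescence from an integrated firefly luciferase in P. falciparum. Red cells, 2% hematocrit and 0.05% parasitemia final, were cultured with compound through two parasite generations (96 hours) at 37 C, 5% CO2.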
AmpC inh no detg: blocks E. coli AmpC beta-lactamase in detergent-free assay. 330,000 tested, 0.52% active. AmpC nitrocefin hydrolysis, absorbance 480 nm, 0.0001% Triton. Potency, µM (highest dose often 57.1 µM), without a hit: top-dose activity change, negative = inhibition, usual class: inhibitors. P00811;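 also: plate controls were no compound for no effect and no enzyme for full effect; nearly all actives have a fitted effect of over 20% in size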
Target sequence (P00811 whole entry, looked up): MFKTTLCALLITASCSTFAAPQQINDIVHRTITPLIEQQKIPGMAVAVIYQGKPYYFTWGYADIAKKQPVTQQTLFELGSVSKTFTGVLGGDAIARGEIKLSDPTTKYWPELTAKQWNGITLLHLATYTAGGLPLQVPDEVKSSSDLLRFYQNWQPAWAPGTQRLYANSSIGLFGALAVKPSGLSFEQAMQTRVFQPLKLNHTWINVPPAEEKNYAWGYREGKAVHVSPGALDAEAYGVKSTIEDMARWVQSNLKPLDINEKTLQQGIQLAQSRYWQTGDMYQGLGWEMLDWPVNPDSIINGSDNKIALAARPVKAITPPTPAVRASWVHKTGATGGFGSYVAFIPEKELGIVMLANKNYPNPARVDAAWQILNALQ
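20 mM phosphate pH 7.0 + 0.01% (detergent screen) or 0.0001% Triton X-100; 5.3 nM AmpC reagent; cpd preinc 15 min RT; nitrocefin (800 uM stock) to start; A480 q20 s × 4 min; Activity was normalised to no-enzyme and no-compound control wells.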
Pf growth 48h: inhibits P. falciparum growth in the first generation, 48 h. P. falciparum luciferase growth in erythrocytes, 48 h. Potency, µM (top dose mostly 28.7 µM), for inactives: top-dose activity change, negative = inhibition, hits mostly inhibitors. 310,000 tested, 5.9% active. AID 504832; also: % is scaled to controls: 0 for no effect and ±100 for the full control effect
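Luminescence readout; reporter = integrated firefly luciferase in P. falciparum. RBC culture at 2% hematocrit, 0.1% parasitemia final, 37 C/5% CO2; decreased signal taken as growth inhibition.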
AmpC detergent: blocks E. coli AmpC beta-lactamase in detergent assay | P00811 | AmpC hydrolysis of nitrocefin, absorbance 480 nm, 0.01% Triton | Potency, µM (highest dose often 114 µM), without a hit: at the top dose activity change, negative = inhibition, most hits filed as inhibitors | 370,000 tested, 0.041% active;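 also: 0% = no-compound wells and -100% = no-enzyme wells; nearly all actives have a fitted effect of over 25% in size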
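20 mM phosphate pH 7.0 + 0.01% (detergent screen) or 0.0001% Triton X-100; 5.3 nM AmpC reagent; cpd preinc 15 min RT; nitrocefin (800 uM stock) to start; A480 q20 s × 4 min; Activity was normalised to no-enzyme and no-compound control wells.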
Sm TGR inh: blocks Schistosoma mansoni thioredoxin glutathione reductase | Potency, µM (titrated, usually from 114 µM), inactives show at the top dose activity change, negative = inhibition, hits mostly inhibitors | purified TGR, DTNB reduction, TNB absorbance 405 nm | 360,000 tested, 3% active | Q962Y6; also: % is scaled to controls: 0 for no effect and ±100 for the full control effect; nearly all actives have a fitted effect of over 60% in size
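Kinetic colorimetric format: TGR-catalysed, NADPH-driven DTNB reduction monitored via TNB absorbance. Enzyme dispensed at 20 nM; compound exposure 15 min at room temperature before reaction start.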
An asterisk follows results filed as active; ? = inconclusive; . = no result shown; [ ] = remark or other dose. Unless noted, calls follow the shape of the dose curve; as a rule, active = well fitted curve in the direction sought with a large enough effect; inconclusive = small, poorly fitted or top-dose-only effect, or another doubt; inactive = no such curve, though single readings can be large; an effect the other way counts as inactive or inconclusive. Potency is read from the fitted curve at half-maximal effect.

SMILES	SARS PLpro yeast	Pf growth 96h	AmpC inh no detg	Pf growth 48h	AmpC detergent	Sm TGR inh
CCN(CC)S(=O)(=O)c1ccc(N2CCOCC2)c(NC(=O)c2cnccn2)c1	7.4%	11.7µM*	60.2%	8.28µM*	1.2%	-9.0%
CCOc1ccccc1C(=O)NC1CC2CCCC(C1)N2Cc1nnnn1Cc1ccco1 (centres undefined)	-1.7%	?	45.7%	11.7µM*	-12.4%	-23.3%
O=c1cc(O)c(-c2ccc(Cl)cc2)c(Cl)[nH]1	2.5%	0.0%	-19.6%	13.1µM*	-7.9%	10.1%
Cc1csc2nc(O)c(C(=O)NC3CCCCC3)c(=O)n12	7.3%	5.86µM*	-17.2%	11.7µM*	?	-12.4%
Cc1ccc(C)c(N2CCN(CCN3CCCCC3)CC2)c1	0.6%	5.4%	-15.5%	0.1%[0.00184 µM]	0.1%	-10.9%
CCOc1cc(CNCCO)cc(Br)c1OCc1ccccc1	-0.5%	0.0%	-12.2%[2.29 µM]	?	1.6%	8.7%
Cc1ccc(S(=O)(=O)c2nc(S(C)(=O)=O)sc2N2CCC(O)CC2)cc1	0.4%	9.28µM*	21.8%	7.9%	1.5%	-25.8%
CCc1ccc(CN(C)C(=O)CC2C(=O)NCCN2Cc2ccoc2)cc1 (centres undefined)	-0.6%	?	38.6%	0.0%	6.2%	17.8µM*
COc1ccccc1NC(=S)NNC(=O)c1nn(C)cc1Cl	-2.3%	6.57µM*	-6.8%	?	6.0%	7.9%
COc1ccc(C)cc1NC(=O)N1CCCn2nc(C)cc21	.	.	.	.	19.1%	-2.0%
COC(=O)N/N=C/c1cn(Cc2c(Cl)cccc2Cl)c2ccccc12	-13.5%	?	-0.4%	?	0.3%	5.4%
O=C(CCl)Nc1ccc(-c2ccccc2)cc1	-0.7%	13.1µM*	-1.0%	?	2.1%	4.47µM*
Cc1ccccc1-c1nc(CN2CCC(C(=O)N3CCN(c4ccccn4)CC3)CC2)c(C)o1	-6.6%	-11.5%	123.5%	.	-18.0%	-1.3%
COc1cccc(C(=O)CN2CCC(NC(=O)NC3CCCCC3)CC2)c1	0.5%	14.7µM*	-11.8%	1.6%	4.0%	?
CCOC(=O)c1c(CN2CCCCC2)oc2ccc(OC)cc12	2.3%	?	30.2%	4.1%	-10.6%	15.5%
Cc1ccc(C(=O)Nc2nc3ccc(S(C)(=O)=O)cc3s2)cc1C	-2.4%	31.6%	-9.5%	.	-6.2%	1.5%
CCCCOc1ccc(C(=O)CCN2CCOCC2)cc1	-24.3%	-2.2%	56.6%	34.5%	-9.0%	2µM*
CCC(=O)N1CCc2cc(Br)cc(S(=O)(=O)CCC(=O)Nc3ccccc3C)c21	.	.	.	.	0.8%	5.8%
O=C(c1ccccc1)N1CCCC(c2ccc(Cl)cc2)=N1	-32.4%	9.28µM*	91.3%	14.7µM*	-14.5%	2.8%
CC(C(=O)O)n1ncc2ccccc2c1=O (centres undefined)	1.3%	32.0%	-18.1%	2.62µM*	-0.3%	7.6%
O=C1c2cccnc2C(=O)N1C1CCCCC1	3.0%	208.5%	-14.5%	21.6%	-1.9%	9.3%
CS(=O)(=O)c1cccc(-c2nnc(NC(=O)c3ccc(S(=O)(=O)N4CCCC4)cc3)o2)c1	0.2%	13.1µM*	-18.2%	?	?	4.9%
CCOC(=O)c1ccc(NC(=O)CN2c3ccccc3S(=O)(=O)c3ccccc32)cc1	.	.	.	.	17.8%	2.5%
O=C(c1cnc(N2CCOCC2)c2ccccc12)N1CCN(c2ccc(F)cc2)CC1	.	.	.	.	4.9%	5.9%
CCOC(=O)c1c(C)[nH]c(C)c1S(=O)(=O)N(C)CC(=O)N(C)Cc1ccccc1	21.7%	?	15.7%	-22.8%	-0.5%	2.5%
SMILES	SARS PLpro yeast	Pf growth 96h	AmpC inh no detg	Pf growth 48h	AmpC detergent	Sm TGR inh
O=C(c1cccc(N2C(=O)C3CC=CCC3C2=O)c1)N1CCN(c2ccccc2)CC1 (centres undefined)	3.9%	?	40.1%	11.7µM*	-1.1%	4.7%
Cc1cc(C)n2nc(SCC(=O)c3ccc[nH]3)nc2n1	4.5%	1.2%	-5.9%	?	-14.9%	31.6µM*
CCN(CC)c1ccc(/C=N/N(c2ccccc2)c2ccccc2)c(O)c1	-24.1%	7.38µM*	-24.1%	?	-8.2%	0.1%
O=C1[C@@H]2Cc3c([nH]c4ccccc34)C(c3ccccc3)N2C(=O)CN1C1CCN(Cc2ccccc2)CC1 (some centres undefined)	-1.9%	0.738µM*	124.4%	9.4%[0.00184 µM]	1.2%	0.0%
Cc1ccc(S(=O)(=O)NC2=C(N3CCN(c4ccccc4F)CC3)C(=O)c3ccccc3C2=O)cc1	-2.0%	?	-34.7%	?	-4.3%	-6.0%
Brc1ccc2c(c1)CN1CCCC1=N2	1.8%	?	-12.0%	10.4µM*	1.8%	11.4%
Cc1ccc(C(=O)Nc2ccc(N3CCN(C)CC3)cc2)cc1C	-10.7%	11.7µM*	-10.7%	52.8%	-11.8%	-6.8%
CCN(CC)CCCn1c2c(c(SCC(=O)Nc3ccc4c(c3)OCCO4)nc1=O)CCC2	1.0%	?	-1.1%	-3.0%	?	-10.8%
COc1ccccc1OCCn1c(NC(=O)c2ccccc2Cl)nc2ccccc21	.	.	.	.	-5.1%	0.3%
CC(C)(C)C(=O)NNC(=O)C1CC1(c1ccccc1)c1ccccc1 (centres undefined)	0.6%	-11.7%	-7.8%	.	7.5%	5.0%
O=C(COC(=O)CSc1ccc([N+](=O)[O-])cc1)NCCCc1ccccc1	-3.9%	24.3%	-47.2%	10.5%	-4.8%	-11.0%
CNC1(C)C2CCC(C2)C1(C)C (centres undefined)	.	6.01µM*	.	-12.1%	.	.
CC(C)c1ccc(S(=O)(=O)N2CCN(C(=O)c3ccncc3)CC2)cc1	-1.5%	?	33.0%	?	-3.1%	-9.1%
